# Test results taken from PubChem BioAssay AID598 (SRMLSC, 2007).
# About 5,100 (6%) of roughly 85,000 compounds were called active.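 How the source made its calls: active means viability at or below 40%; inactive means viability above 40%.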 Many of the other results were omitted from the sample, so actives are more common in it than they were.
# Experiment: proliferation blockers of H69AR lung cancer cells, primary screen, cell-based, human, 86K library (AID 598);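 further: multidrug resistant small cell line overexpressing MRP-1 efflux transporter; 100% = mean luminescence of untreated control wells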
# Conditions: H69AR lung tumor viability, ATP luminescence, 72 h; at 10 µM; stronger effect = lower value
row,Compound,viability
1,O=C(Nc1ccccc1C(=O)NCCCn1ccnc1)c1ccc(Cl)cc1Cl,75.6% (inactive)
2,COc1nc(NC2CCCCC2)nc(N2CCCCCC2)n1,61.9% (inactive)
3,CCCCc1nc2ccccc2c(=O)n1NC(=O)c1c(O)c2cccc3c2n(c1=O)CC3,70.7% (inactive)
4,OC(CNCC1CCCO1)Cn1c2ccc(Br)cc2c2cc(Br)ccc21 (stereo not given),1.09% (active)
5,CC1(C)OC(=O)N2CCc3ccccc3C21C (stereo not given),91.6% (inactive)
6,CN1CCN(c2nc3c(c(=O)[nH]c(=O)n3C)n2Cc2cccc3ccccc23)CC1,71.9% (inactive)
7,CC1=CC(C)(C)NC(=S)N1c1ccccc1,98.5% (inactive)
8,CC1Cc2ccccc2N1C(=O)CSc1nnc(-c2ccc(S(=O)(=O)N3CCCCC3)cc2)o1 (stereo not given),29.4% (active)
9,CCN1CCN(Cc2c(O)ccc3c(=O)c(-c4ccc(OC)c(OC)c4)c(C(F)(F)F)oc23)CC1,104% (inactive)
10,CCNS(=O)(=O)c1ccc(NC(=O)Nc2cccc(OC)c2)cc1,82.3% (inactive)
11,CC(C)(C)C1CCc2c(sc3nc(SCC(N)=O)nc(N)c23)C1 (stereo not given),2.44% (active)
12,COc1ccc(N2CCN(CCNC(=O)CCN3C(=O)COc4ccccc43)CC2)cc1,86.1% (inactive)
13,O=C(NC1CCC(O)CC1)c1ccc(S(=O)(=O)NCc2ccco2)cc1 (stereo not given),96.7% (inactive)
14,O=C(NCc1ccco1)C1(c2ccc(Cl)cc2)CCCC1,96.8% (inactive)
15,Cc1cccc(N2CCN(C(=O)c3cc4c(=O)[nH]c5ccccc5c4n3C)CC2)c1C,36% (active)
16,O=C(CCN1C(=O)c2ccccc2C1=O)Nc1cccc(F)c1,98.2% (inactive)
17,COC(=O)c1oc2ccc(Br)cc2c1NC(C)=O,95% (inactive)
18,C=CCN(C(=O)Nc1ccc2oc(C)nc2c1)c1ccccc1,78.7% (inactive)
19,Cc1cc(NC(=O)CCC(=O)N(CC(=O)NCC2CCCO2)c2ccccc2C)no1 (stereo not given),100% (inactive)
20,C#CCNc1nc(C(C)C)nc2c1nnn2Cc1ccccc1F,104% (inactive)
